Measurements: PubChem BioAssay (Tox21)
Records with an inconclusive call do not appear. Values without a mark were called inactive. Calls of active or inactive are those of the source. Calls come from the whole dose curve; as a rule, active = well fitted inhibition curve with a large enough effect in the signal ratio in the repeat runs (not every such curve was filed as active); inconclusive = weak or mixed curves, or effect the other way; inactive = flat fitted curve, though single readings scatter; the % refers to the signal ratio.

Assay: cAMP Responsive Elements (CRE) small molecule antagonists, cell-based qHTS assay (AID 1963591)
Conditions: CRE-bla HEK293T, beta-lactamase FRET ratio; series mostly up to 92.4 µM; activity change, negative = inhibition: at the top concentration
Source text: U.S. Tox21 Program National Center for Advancing Translational Sciences [NCATS] Division of Preclinical Innovation [DPI] U.S. Environmental Protection Agency [EPA] National Institutes of Environmental Health Sciences [NIEHS] National Toxicology Program [NTP] U.S. Food and Drug Administration [FDA] Tox21 Assay Overview: CREB (cyclic-AMP Responsive Element Binding Protein) is a cellular transcription factor. It binds to certain DNA sequences called cAMP Responsive Elements (CRE) and regulates the transcription of the genes. […] This cell line can be used to find agonists/antagonists of the cyclic AMP signaling pathway. The activation of the report gene under culture conditions can be detected by fluorescence intensity. This cell line has been used to screen the Tox21 10K compound library to […].
Tox21 Assay Protocol Summary: CRE-bla Hek 293T cells were suspended in assay medium (DMEM containing 10% dialyzed FBS, 0.1 mM NEAA, 1 mM sodium pyruvate and 25 mM HEPES) and dispensed at 2,000 cells/4 uL /well into 1536-well black wall/clear bottom plates using a Multidrop Combi (ThermoFisher Scientific, Waltham, MA) dispenser. After the assay plates were incubated at 37 C/5% CO2 for 18 hrs, 23 nL of compounds dissolved in DMSO, positive controls or DMSO only was transferred to the assay plate by a pintool workstation (Kalypsys, San Diego, CA), followed by addition of 1 […] uL of 1.25uM NKH477 (0.25 uM as final concentration) in assay medium using a Flying Reagent Dispenser (Aurora Discovery, San Diego, CA). The plates were incubated at 37 C and 5% CO2 for 3 hrs. Then 1 uL of LiveBLAzer B/G FRET substrate (Invitrogen, Carlsbad, CA) was added to each well using Bioraptr Flying Reagent Dispenser (FRD, Aurora Discovery, San Diego, CA). The plates were incubated at room temperature for 2 h.
% is set by controls: 0 for no effect and ±100 for the full control effect.

SMILES	Potency	activity change, negative = inhibition
CN(C)c1ccccc1	inactive	–
Nc1ccc2ccccc2c1	–	16.4%
C=CCN1CC[C@]23CCCC[C@H]2[C@H]1Cc1ccc(O)cc13	–	-1.63% [at 42.4 µM]
Cc1cc(-c2ccc(N)c(C)c2)ccc1N	inactive	–
CC(C)NC(C)C	inactive	–
Cn1c(N)nc2c3cccnc3ccc21	–	-0.995%
COc1ccc(N)cc1	inactive	–
CCOP(=O)(O)OCC (tested in a mixture with another compound)	–	2.39%
Cc1ccc(CCl)cc1	–	0.41%
CC(C)(N)Cc1ccccc1Cl	–	-5.77% [at 42.4 µM]
CCCC[n+]1ccccc1C	inactive	–
Cc1ccc(N=CN(C)C=Nc2ccc(C)cc2C)c(C)c1	inactive	–
Cc1cc(Cl)ccc1OCC(=O)O	inactive	–
O=C(O)c1nc(Cl)ccc1Cl	inactive	–
CC(O)CCO (stereo not given)	inactive	–
CCCCCCCCCCCOC(=O)c1ccccc1C(=O)OCCCCCCCCCCC	inactive	–
CNCC(O)c1ccc(O)cc1 (stereo not given)	inactive	–
Nc1ccc([As](=O)(O)O)cc1	inactive	–
CCC(=O)c1ccccc1	–	3.68%
COCC(=O)N(c1c(C)cccc1C)C(C)C(=O)OC (stereo not given)	inactive	–

SMILES	Potency	activity change, negative = inhibition
O=C(NCc1cccnc1)Nc1ccc([N+](=O)[O-])cc1	–	1.41%
ClCCN1CCOCC1	–	-0.313%
C=CCN1C[C@H](C)N([C@H](c2ccc(C(=O)N(CC)CC)cc2)c2cccc(OC)c2)C[C@H]1C	–	-5.81% [at 42.4 µM]
Nc1ccc(-c2ccc(N)cc2)cc1	inactive	–
C=CC=O	–	-1.73%
ClCc1ccccc1CCl	–	1.81%
OC(Cc1ccccc1Cl)(Cn1cncn1)C1(Cl)CC1 (stereo not given)	–	4.46%
Oc1ccc(Cl)c(Cl)c1	–	-7.38%
ClC1C(Cl)C(Cl)C(Cl)C(Cl)C1Cl (stereo not given)	inactive	–
CC(O)CN(CC(C)O)CC(C)O (stereo not given)	inactive	–
CC1(C)[C@H](C(=O)O[C@H](C#N)c2cccc(Oc3ccccc3)c2)[C@@H]1/C=C(\Cl)C(F)(F)F	–	-7.09%
ClCc1ccccc1	–	4.54%
CCCCCCCCOC(=O)c1ccccc1C(=O)OCCCCCCCC	inactive	–
CN(CCCC(=O)c1cccnc1)N=O	–	-3.05%
c1ccc2c(c1)oc1ccccc12	inactive	–
CC1(C)C(=O)NC(=O)NC1=O	–	-11.1%
CCC(C)c1cc([N+](=O)[O-])cc([N+](=O)[O-])c1O (stereo not given)	–	-1.3%
O=S(=O)(O)C(F)(F)C(F)(F)C(F)(F)C(F)(F)C(F)(F)C(F)(F)F	–	5.37%
CC(C)(C)C(O)(CCc1ccc(Cl)cc1)Cn1cncn1 (stereo not given)	–	-3.55%
CC(=O)CCC(C)=O	–	1.22%
